# Laboratory results from PubChem BioAssay (NCATS).
# Results filed as inconclusive are left out. Unmarked numbers belong to inactive results. Activity calls are given as the source filed them. The call rests on the fitted dose curve; in most records, active means well fitted inhibition curve with a large enough effect; inconclusive means small, poorly fitted or top-dose-only effect; inactive means no such curve, though single readings can be large or run the other way.
# Target: Muscarinic acetylcholine receptor M1 (Rattus norvegicus) (UniProt P08482)
# Test: qHTS Assay for Antagonists of Acetylcholine Muscarinic M1 Receptor: Kinetic Measurement of Intracellular Calcium Response (AID 943); further: nearly all actives have a fitted effect of over 75% in size
# Details: M1-expressing cells, kinetic intracellular calcium fluorescence; series mostly up to 35.3 µM; activity change, negative = inhibition: at the top concentration
# Text: NIH Molecular Libraries Screening Centers Network [MLSCN]
# NIH Chemical Genomics Center [NCGC]
# Acetylcholine muscarinic M1 receptor is a G-protein coupled receptor (GPCR) coupling to the Gq G protein. It is mainly expressed in brain and functionally related to the learning and memory processes. The agonists of this receptor have the potential for the treatment of Alzheimer's disease and cognitive impairments associated with Schizophrenia. Upon an activation of the M1 receptor, phosholipase C (PLC) is activated to produce inositol 1,4,5-trisphosphate (IP3) and diacyl glycerol (DAG) resulting in increase of intracellular free Ca2+ and activation of protein kinase C (PKC). The increase of intracellular calcium can be measured by the fluorescent calcium dyes, Fluo-3 and Fluo-4, using a fluorescence kinetic plate reader.
# We have obtained a M1-CHO cell line transfected with rat acetylcholine M1 receptor and optimized a calcium assay with this cell line for compound screening as a counter-screen assay for other Gq-coupled GPCRs.
# NCGC Assay Protocol Summary:
# The CHO-M1 (CHO-M1) cell line transfected with the rat acetylcholine muscarinic M1 receptor was obtained from ATCC. The cells were maintained in call culture flasks with F12 Kaighn's media (Invitrogen) supplemented with 10 % FBS, 100 units/ml penicillin, 100 ug/ml streptomycin and 250 ug/ml geneticin (Invitrogen) at 37C, 5 % CO2 in a humidified atmosphere. At 90-95 % confluence, the cells were then detached in 15 ml […] % trypsin by 3 minutes incubation at 37C and centrifuged at 1000 RPM to remove the trypsin solution. The resulting cell pellet was resuspended in the cell freezing media containing 10 % DMSO (Invitrogen) at a density of 4 x 10^7 cells/ml. The aliquots of cells at 0.5 - 1 ml per vial were frozen down slowly at 1 degree C/min using a Cryo 1 degree C freezing container in the presence of isopropanol (Nalgene Nunc, Rochster, NY) overnight in a -80C freezer. The frozen cells were then transferred to liquid nitrogen for the storage up to one year.
# The resuspended frozen cells were plated at 3 ul/well with 2000 cells in the black, tissue culture treated, clear bottom 1536-well plates. After overnight incubation at 37C, 5% CO2, 2.5 ul/well no-wash calcium dye (containing Fluo-4, BD Biosciences) were loaded and incubated at 37C, 5 % CO2 for 1 hour followed by a 10 min incubation with 20 nl compound in DMSO solution. The assay plates were then placed onto the kinetic fluorescence plate reader (FDSS-7000, Hamamatsu) for a measurement of the kinetic changes in intracellular free calcium. The basal fluorescence signal was measured for 6 times at 1 Hz followed by an addition of 1 ul of carbachol and continued 4 min measurement. The results were calculated as the maximal signal (peak) divided by the minimal signal (basal).
# 1536-well assay protocol:
# (1) 3 ul/well containing 2000 M1-CHO cells in 1536 tissue culture treated black/clear bottom plate
# (3) Add 1ul/well calcium dye (from no-wash calcium dye kit, BD Biosciences) containing […]
# (4) Incubate 1 hour at 37C with 5% CO2
# (5) Add 20 nl compound diluted in DMSO
# (6) Incubate 10 minutes at the room temp
# (7) Place the plate in FDSS-7000 instrument (Ex = 480 nm and […])
# #- read the assay plate 6 times at 1 Hz for basal signal
# #- add 1 ul/well EC80 carbachol (100 nM final)
# #- continuously read the assay plate for 4 min at 1 Hz
# Keywords: acetylcholine muscarinic M1 receptor, calcium kinetic assay, Fluo-4, high throughput screening, MLSMR, MLSCN, NIH Roadmap, qHTS and NCGC
# Chain of Muscarinic acetylcholine receptor M1 (Rattus norvegicus) (P08482 whole entry, looked up): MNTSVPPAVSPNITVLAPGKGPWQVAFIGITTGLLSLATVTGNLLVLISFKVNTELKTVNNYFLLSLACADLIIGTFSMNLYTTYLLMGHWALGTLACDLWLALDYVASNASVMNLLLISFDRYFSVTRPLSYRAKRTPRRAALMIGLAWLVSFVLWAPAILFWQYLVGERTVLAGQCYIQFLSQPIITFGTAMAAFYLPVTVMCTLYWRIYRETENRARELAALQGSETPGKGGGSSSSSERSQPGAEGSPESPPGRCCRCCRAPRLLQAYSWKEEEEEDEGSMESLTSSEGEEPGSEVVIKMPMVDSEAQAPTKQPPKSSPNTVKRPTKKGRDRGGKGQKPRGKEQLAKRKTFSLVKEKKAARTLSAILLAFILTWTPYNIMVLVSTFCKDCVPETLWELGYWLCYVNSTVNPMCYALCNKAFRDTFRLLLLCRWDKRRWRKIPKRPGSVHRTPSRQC
Compound,"activity change, negative = inhibition [%]",Potency
OC[C@@H]1O[C@@H](n2cnc3c(NC4CCCCC4)ncnc32)[C@@H](O)[C@H]1O,-12.3,–
Nc1ccc(CCNc2ncnc3c2ncn3[C@@H]2O[C@@H](CO)[C@H](O)[C@@H]2O)cc1,-44.4,–
Nc1ncnc2c1nc(Br)n2[C@@H]1O[C@H]2COP(=O)(O)O[C@@H]2[C@H]1O,-33.1,–
COc1cc([C@H](O)C(=O)O)ccc1O,-23.9,–
NC(=O)c1ncn([C@@H]2O[C@@H](CO)[C@@H](O)[C@H]2O)c1O,-36.7,–
CCCCCCCCCCCCCCC/C=C\[C@H](O)[C@@H](NC(=O)CCCCCCCCCCCCC)OC (tested in a mixture with another compound),-41.7,–
C[C@@H](CN1CCC(Cc2ccccc2)CC1)[C@H](O)c1ccc(O)cc1,–,5.62 µM (active)
OC[C@@H]1O[C@H](O)[C@@H](Cl)[C@H](O)[C@@H]1O,-29.4,–
CCCCCCCCCCCCCCCC(=O)NC[C@@H](COP(=O)([O-])OCC[N+](C)(C)C)OCC,–,11.2 µM (active)
CC(=O)[C@@H]1CC[C@@H]2[C@@H]3CC=C4C[C@H](OS(=O)(=O)O)CC[C@@]4(C)[C@H]3CC[C@]21C,-30,–
CCCC[S@@](=N)(=O)CC[C@@H](N)C(=O)O,-16.7,–
COc1cc2c(cc1O)CC[C@@H]1[C@@H]2CC[C@@]2(C)[C@H](O)CC[C@H]12,-35.1,–
Nc1nc2c(nc(Br)n2[C@@H]2O[C@H]3COP(=O)(O)O[C@@H]3[C@H]2O)c(=O)[nH]1,-40.2,–
N.N.N.N.N.N.N.N.N.N.N.N.N.N.O.O.[Ru].[Ru].[Ru],-17.2,–
CC(C)[C@H]1C(=O)C(C(N)=O)=C(O)[C@]2(O)C(=O)C3=C(O)c4c(O)ccc(N(C)C)c4C[C@H]3C[C@@H]12,-12.6,–
N[C@H](CCC(=O)NCS(=O)(=O)O)C(=O)O,-27.4,–
Cc1nnc(SCC2=C(C(=O)O)N3C(=O)[C@@H](NC(=O)Cn4cnnn4)[C@@H]3SC2)s1,-55.3,–
NC(N)=N[C@H](CCC(=O)O)C(=O)O,-34.6,–
Nc1nc(SCc2ccc([N+](=O)[O-])cc2)c2ncn([C@@H]3O[C@@H](CO)[C@@H](O)[C@H]3O)c2n1,–,25.1 µM (active)
Cc1ccccc1CNc1ncnc2c1ncn2[C@@H]1O[C@@H](CO)[C@H](O)[C@@H]1O,-28.9,–

Compound,"activity change, negative = inhibition [%]",Potency
Nc1nc(Nc2ccccc2)nc2c1ncn2[C@@H]1O[C@@H](CO)[C@H](O)[C@@H]1O,-33.8,–
C=C[C@@]1(C)CC(=O)[C@@]2(O)[C@@]3(C)[C@H](O)CCC(C)(C)[C@@H]3[C@H](O)[C@H](OC(C)=O)[C@]2(C)O1,-5.02,–
CCCCC[C@H](CC(=O)NO)C(=O)N[C@@H](C(=O)N1CCC[C@H]1CO)C(C)C,-1.04,–
CN[C@]1(C)[C@@H]2CC[C@@H](C2)C1(C)C,-30.8,–
O=S(=O)(NCCNC/C=C\c1ccc(Br)cc1)c1cccc2cnccc12,–,14.1 µM (active)
CC1(C)CCC(NC(=O)[C@H](N)CCC(=O)O)CC1,-45.3,–
O=C1OC(=O)[C@@H]2[C@@H]1[C@@H]1CC[C@H]2O1,-37.7,–
CN(C)C(=O)/N=N\C(=O)N(C)C,-18.9,–
CN1CC[C@@]2(CCN3CCc4c(oc5ccccc45)[C@@H]3C2)N(C)C1=O,-38.3,–
O=C(O)[C@H]1C[C@H](C(=O)O)N1,1.85,–
O=C(O)/C=C\c1cnc[nH]1,-23.4,–
NC[C@H](O)C1CCCCCCC1,-27.8,–
COc1c2c(nc3ccccc13)O[C@@H]([C@@](C)(O)CO)C2,-25.6,–
OC[C@@H]1O[C@@H](n2cnc3c(N[C@@H]4C[C@@H]5CC[C@H]4C5)ncnc32)[C@@H](O)[C@H]1O,-35.8,–
O=C1O/C(=C\Br)CC[C@@H]1c1cccc2ccccc12,-14.3,–
COc1ccccc1OC[C@H](O)CN1CCN(CC(=O)Nc2c(C)cccc2C)CC1,-19.1,–
Nc1nc(Cl)nc2c1ncn2[C@@H]1O[C@@H](COP(=O)(O)OP(=O)(O)OP(=O)(O)O)[C@@H](O)[C@H]1O,-44.3,–
C#C[C@H](N)CCC(=O)O,-21.8,–
Cc1ccccc1N1CCN(S(=O)(=O)C[C@@]23CC[C@H](C[C@H]2NC(=O)[C@@H](N)CCS(C)(=O)=O)C3(C)C)CC1,-38.8,–
Nc1c2c(nc3ccccc13)CCC[C@H]2O,-40.4,–
